# The supplement of paper PMC12636033
# ± gives the standard deviation of the averaged measurements. Over roughly 33,000 sequences, “E-score (rank enrichment, -0.5 to 0.5)” has its median near -0.0068; the highest 2% begin near 0.24. The list comes from a sample in which the highest values are over-represented; it also holds similar and randomly drawn sequences.
# Tested on: muMax20 (Max(13-93) K31hArg/K57hArg, M65Nle)
# Experiment: PBM 8-mer E-score (E-score (rank enrichment, -0.5 to 0.5)); higher = stronger preferential binding
# Experimental: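 Protein binding microarray (universal PBM chip covering all 10-mers in fixed probe flanks) with chemically synthesized human Max(13-93) bHLH-LZ analogs (not full-length Max) bearing noncanonical residues (hArg, Tha, Aib, Nle at 65) and aromatic Cys staples. Read-out per 8-mer (and its reverse complement): E-score (rank-based enrichment, -0.5 to 0.5) and Z-score of median probe intensity.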
row,Sequence,PBM 8-mer E-score
1,AATGCATC,0.129 ± 0.082
2,CAAACGTC,0.0182 ± 0.068
3,ACGTGAGG,0.111 ± 0.1
4,GAGGCAAA,0.154 ± 0.077
5,AAAAACTA,0.095 ± 0.061
6,CGAGGGAG,0.0101 ± 0.048
7,CATGGTAG,0.0279 ± 0.022
8,ACCTACTG,0.118 ± 0.053
9,AGTTGCAG,0.0866 ± 0.039
10,CCACATGG,0.255 ± 0.11
11,CTATGGTC,-0.125 ± 0.061
12,CTATAAAA,0.0172 ± 0.079
13,AATATTAA,0.304 ± 0.025
14,CAATTTCG,0.0689 ± 0.083
15,AACGGCCG,-0.0126 ± 0.14
16,ACATAGCA,0.272 ± 0.032
17,CTGTGTTA,0.0692 ± 0.087
18,CTCATACC,0.014 ± 0.025
19,ATAATAAG,0.247 ± 0.051
20,GTCTGCCA,-0.165 ± 0.0054

row,Sequence,PBM 8-mer E-score
1,GGCAGAAA,0.135 ± 0.072
2,AGCCCAAG,-0.08 ± 0.11
3,CCTAAGAA,0.099 ± 0.038
4,GTTATAAA,0.239 ± 0.037
5,ACTATGAT,0.0767 ± 0.069
6,AACTATAA,0.229 ± 0.044
7,CATAATTC,-0.00772 ± 0.086
8,ACGTGATA,0.33 ± 0.082
9,CACATGCG,0.172 ± 0.11
10,ACTATTAT,0.204 ± 0.056
11,ACATACGA,0.239 ± 0.035
12,AAACAATA,0.234 ± 0.038
13,GAAACGGC,0.0377 ± 0.059
14,ATAAACAC,0.164 ± 0.11
15,ATCAGCGC,-0.0642 ± 0.0034
16,AAAATAAA,0.116 ± 0.064
17,CAGAGCCA,-0.17 ± 0.01
18,GGCTCCCA,-0.218 ± 0.099
19,CTAATATA,0.214 ± 0.0087
